Experimental data taken from PubChem BioAssay (NCI).
About 83,000 compounds went through this panel and 20% of them were active in at least one assay; those are over-represented in the sample as a whole.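 Cells were grown in 96-well plates and exposed to the test compound at a single concentration for 48 hours; results are reported as percent growth, with values below 10 considered active.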 The source made the active and inactive calls.

System: NCI-H23 lung
Assay: NCI-60 one-dose screen, 48 h (100 = growth as untreated, 0 = no growth, -100 = all killed)
Conditions: 10 µM unless noted
Method: Growth inhibition of the NCI-H23 human Non-Small Cell Lung tumor cell line is measured as a screen for anti-cancer activity. Cells are grown in 96 well plates and exposed to the test compound for 48 hours. Compounds are tested at a single concentration, which is 10^-5 M for most compounds. The reported endpoint is percent growth (GI% or GIPRCNT), where numbers from 0 - 100% represent growth inhibition, and numbers from -100% - 0 represent cell death. For example, a value of 40 represents 60% growth inhibition. A value of 0 means no net growth occurred over the course of the experiment. A value of -40 indicates 40% of cells at the beginning of the experiment died by the end of the experiment. A value of -100 means all cells are dead at the end of the experiment.
NCI-60 Human Tumor Cell Lines Screen was performed using the standard one-dose NCI protocol, which is described in more detail at https://dtp.cancer.gov/discovery_development/nci-60/default.htm.
Compounds with GIPRCNT values below 10 were considered active. Activity score was based on GIPRCNT using the following formula: […]
Score is 0 for GIPRCNT values of 100 or above, 50 for GIPRCNT values of 0, and 100 for GIPRCNT values of -100.

| SMILES | growth |
| --- | --- |
| CC(=O)n1c(-c2ccc(Cl)cc2)nc2c(c1=O)C(c1ccc(Cl)cc1)c1sc3c(Cl)cccc3c1O2 (stereo not given) | -0.859% (active) |
| CNC(=O)CCN1CCN(CC/C=C2\c3ccccc3Sc3ccc(Cl)cc32)CC1 | 91% (inactive) |
| N#Cc1c(-c2ccccn2)[nH]c(=S)[nH]c1=O | 106% (inactive) |
| COc1ccc(-c2cc(-c3ccc(Nc4nc(Nc5ccc(Cl)cc5)nc(Nc5ccc(Cl)cc5)n4)cc3)nc(N)c2C#N)cc1 | 30% (inactive) |
| NS(=O)(=O)c1cnccc1Sc1ccncc1S(N)(=O)=O | 96.5% (inactive) |
| COc1ccc(/C=N\NC(=O)c2cc(-c3ccc(Br)cc3)n(-c3ccc(S(N)(=O)=O)cc3)n2)cc1 | 71.7% (inactive) |
| COc1ccc(OC)c2c1[nH]c(=O)c1c3ncccc3cn21 | 34.4% (inactive) |
| COC(=O)[C@]12CC[C@@H](C)[C@H](C)[C@@H]1C1=CC[C@@H]3[C@@]4(C)C(C=O)=C[C@@](C)(COC(C)=O)[C@@H]4C(=O)C[C@@]3(C)[C@]1(C)CC2 | 34.2% (inactive) |
| COc1ccc(OC)c(-c2c(C#N)c(-c3ccc(Cl)cc3)nc3c2c(-c2ccccc2)nn3-c2ccccc2)c1 | 102% (inactive) |
| O=c1[nH][n+](-c2ccc(Cl)cc2)no1 | 91.6% (inactive) |
| NNC(=O)c1nc(N)n(-c2ccc(S(N)(=O)=O)cc2)n1 | 97.2% (inactive) |
| CCCCCc1nc2c(c3c1CCCC3)CCCC2 | 73.4% (inactive) |
| COc1ccc(NC(=O)CSc2nnc(-c3cc(-c4ccc(S(N)(=O)=O)cc4)nc4ccccc34)n2-c2ccccc2)cc1 | 102% (inactive) |
| O=C1/C(=C/c2ccccc2)CCc2nc3ccccc3c(/C=C/c3ccc(Cl)cc3)c21 | 85.5% (inactive) |
| O=C1c2cccc(NCCN=Cc3cc([N+](=O)[O-])ccc3O)c2C(=O)c2c(NCCN=Cc3cc([N+](=O)[O-])ccc3O)cccc21 | 75% (inactive) |
| CCOC(CN=Cc1cc(C)c2[nH]c3ccccc3c2c1C)OCC | 97.7% (inactive) |
| COc1cc(C(=O)/C=C/c2c(C(F)(F)F)nc3sccn23)cc(OC)c1OC | 1.76% (active) |
| COc1ccc(-c2[nH]c(=S)n(C(CC3(C)NCC(=O)N3n3c(-c4ccccc4)cc(C)nc3=S)c3ccc(OC)cc3)c(=O)c2Br)cc1 (stereo not given) | 70.8% (inactive) |
| Cc1ccc(/C=C2\C(=O)N(C)c3ccc(S(=O)(=O)Nc4ccc(C(C)(C)C)cc4)cc32)s1 | 64.1% (inactive) |
| COc1ccc(-c2cc(-c3cc(OC)ccc3OC)nc(SCC(=O)c3ccccc3)c2C#N)cc1 | 92.7% (inactive) |

| SMILES | growth |
| --- | --- |
| COC1=C(OC)C(=O)C(OC)=C(OC)C1=O | 98.6% (inactive) |
| Oc1ccc(CN2CCC(N3CCOCC3)CC2)c2cccnc12 | 15.2% (inactive) |
| COc1ccc(-c2nc3sccn3c2-c2cc(-c3cc(OC)c(OC)c(OC)c3)on2)cc1 | 88.6% (inactive) |
| O=C(/C=C/c1ccc(Cl)nc1)c1ccc(Cl)cc1Cl | 105% (inactive) |
| CC(C)CCC[C@@H](C)[C@H]1CC[C@H]2[C@@H](Nc3ccc(O)cc3)CCC[C@]12C | 84.2% (inactive) |
| COc1ccc(-c2nc(SCCC(C)C)nc(N/N=C\c3cccc([N+](=O)[O-])c3)c2C#N)cc1 | 28.7% (inactive) |
| O=C(Cc1ccc(F)c(F)c1)Nc1cc(C2(C(F)(F)F)CC2)nn1Cc1ccccc1 | -9.81% (active) |
| CN1CCN(CC(=O)Nc2nc(-c3cccc(NS(=O)(=O)c4cccc5c(N(C)C)cccc45)c3)cs2)CC1 | 57.6% (inactive) |
| O=C(c1ccccc1)N1N=C(c2ccccc2)CC1c1nnc2n(Cc3ccccc3)c(=O)c3c4c(sc3n12)CCCC4 (stereo not given) | 116% (inactive) |
| COc1cc(C2CC(=O)Nc3c2c(C)nn3-c2nc3ccccc3[nH]2)c(OC)c(OC)c1OC (stereo not given) | 82.6% (inactive) |
| Cc1cc(NCCCCNc2ccnc3cc(Cl)ccc23)nc(Nc2ccc(C(=O)N3CCCC3)cc2)n1 | 81.4% (inactive) |
| CCc1c2c(nc3ccc(OC(=O)OCc4ccc(B5OC(C)(C)C(C)(C)O5)cc4)cc13)-c1cc3c(c(=O)n1C2)COC(=O)[C@]3(O)CC | -30.6% (active) |
| CC1CC2Oc3ccc(Cl)cc3C(=O)N2O1 (stereo not given) | 99.5% (inactive) |
| COc1ccc(N2CCN(c3nc(-c4cc(OC)c(OC)c(OC)c4)nc4ccccc34)CC2)cc1 | 81.1% (inactive) |
| O=C(N/N=C/c1ccncc1)c1ccc(C(F)(F)F)nc1Nc1cccc(C(F)(F)F)c1 | 21.4% (inactive) |
| O=C(/C=C/c1cccc(O)c1)c1cccc(-n2cc(-c3ccc4ccccc4c3)[nH]c2=O)c1 | 28.2% (inactive) |
| COc1ccc(N=Nc2ccc(O)c(=O)cc2)cc1 | 2.37% (active) |
| COC(=O)CCC1=C(C)C2=NC1=CC1=NC(=CC3=NC(=Cc4[nH]c(/c(=C(/C)O)c4C)=C2)C(C(C)=O)=C3C)C(C)=C1CCC(=O)OC | 99.8% (inactive) |
| Fc1c[c-]c(-c2ccccn2)c(F)c1.[CH3-].[Pt+2].c1ccc(P(C[PH+](c2ccccc2)c2ccccc2)c2ccccc2)cc1 | -51.1% (active) |
| COc1ccc(-c2nc(SCCC(C)C)nc(N/N=C\c3ccccc3O)c2C#N)cc1 | 83.2% (inactive) |
